Data on four compounds can be found in ChEMBL document CHEMBL2218924, “A broad activity screen in support of a chemogenomic map for kinase signalling research and drug discovery” (Biochem J, 2013).

The term residual activity denotes the signal under treatment as a percentage of the control signal.

For experiment [1], the target named is T1, Muscle, skeletal receptor tyrosine-protein kinase (Homo sapiens) (UniProt O15146).
T1 sequence (whole entry): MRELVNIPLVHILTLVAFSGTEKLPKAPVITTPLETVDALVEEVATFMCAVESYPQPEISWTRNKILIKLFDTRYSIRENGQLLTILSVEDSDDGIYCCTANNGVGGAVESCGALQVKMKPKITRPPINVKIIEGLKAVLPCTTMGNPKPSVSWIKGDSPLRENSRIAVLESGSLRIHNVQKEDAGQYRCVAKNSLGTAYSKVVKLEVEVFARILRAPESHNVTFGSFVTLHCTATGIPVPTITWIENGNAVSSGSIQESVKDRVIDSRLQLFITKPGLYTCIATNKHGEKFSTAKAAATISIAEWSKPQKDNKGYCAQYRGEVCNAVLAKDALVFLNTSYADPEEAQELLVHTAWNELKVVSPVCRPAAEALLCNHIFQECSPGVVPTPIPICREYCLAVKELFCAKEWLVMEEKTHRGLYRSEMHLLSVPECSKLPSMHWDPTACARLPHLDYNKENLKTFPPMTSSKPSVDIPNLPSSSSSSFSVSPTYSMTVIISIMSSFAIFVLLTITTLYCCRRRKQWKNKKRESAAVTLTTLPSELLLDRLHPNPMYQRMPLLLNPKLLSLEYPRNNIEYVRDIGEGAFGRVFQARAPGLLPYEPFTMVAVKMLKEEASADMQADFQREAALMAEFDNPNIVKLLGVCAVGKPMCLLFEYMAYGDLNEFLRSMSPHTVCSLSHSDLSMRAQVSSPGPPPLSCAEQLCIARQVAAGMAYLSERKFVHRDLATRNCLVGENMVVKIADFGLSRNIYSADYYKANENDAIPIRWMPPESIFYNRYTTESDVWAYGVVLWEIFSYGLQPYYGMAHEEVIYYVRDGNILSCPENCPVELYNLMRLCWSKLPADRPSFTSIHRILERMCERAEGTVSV
The settings on record: at 1 µM.

For experiment [2], the target named is T1, Muscle, skeletal receptor tyrosine-protein kinase (Homo sapiens). The conditions noted are these: at 10 µM.
Experiment [3] has as its target T2, Serine/threonine-protein kinase Nek11 (Homo sapiens) (UniProt Q8NG66).
T2 sequence (whole entry): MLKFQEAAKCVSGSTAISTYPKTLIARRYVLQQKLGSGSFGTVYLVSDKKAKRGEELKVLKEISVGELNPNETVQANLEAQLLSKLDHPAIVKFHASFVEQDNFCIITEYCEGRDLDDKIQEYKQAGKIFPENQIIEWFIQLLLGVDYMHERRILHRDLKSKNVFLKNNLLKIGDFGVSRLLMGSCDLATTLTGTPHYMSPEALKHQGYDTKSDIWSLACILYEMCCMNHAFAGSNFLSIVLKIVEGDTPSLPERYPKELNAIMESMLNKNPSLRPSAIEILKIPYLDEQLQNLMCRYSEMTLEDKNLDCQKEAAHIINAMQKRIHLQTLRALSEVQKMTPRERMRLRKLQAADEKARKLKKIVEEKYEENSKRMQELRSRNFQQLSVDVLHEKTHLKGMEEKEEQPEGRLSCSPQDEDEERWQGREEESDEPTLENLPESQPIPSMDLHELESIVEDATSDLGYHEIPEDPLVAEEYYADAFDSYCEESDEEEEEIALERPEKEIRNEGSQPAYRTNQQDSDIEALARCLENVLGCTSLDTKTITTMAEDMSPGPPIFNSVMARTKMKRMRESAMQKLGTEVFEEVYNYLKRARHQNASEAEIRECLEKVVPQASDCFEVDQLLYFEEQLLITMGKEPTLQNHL
The conditions noted are these: at 1 µM.

The target of experiment [4] is T2, Serine/threonine-protein kinase Nek11 (Homo sapiens). The conditions noted are these: at 10 µM.
For experiment [5], the target named is T3, Serine/threonine-protein kinase Nek3 (Homo sapiens) (UniProt P51956).
T3 sequence (whole entry): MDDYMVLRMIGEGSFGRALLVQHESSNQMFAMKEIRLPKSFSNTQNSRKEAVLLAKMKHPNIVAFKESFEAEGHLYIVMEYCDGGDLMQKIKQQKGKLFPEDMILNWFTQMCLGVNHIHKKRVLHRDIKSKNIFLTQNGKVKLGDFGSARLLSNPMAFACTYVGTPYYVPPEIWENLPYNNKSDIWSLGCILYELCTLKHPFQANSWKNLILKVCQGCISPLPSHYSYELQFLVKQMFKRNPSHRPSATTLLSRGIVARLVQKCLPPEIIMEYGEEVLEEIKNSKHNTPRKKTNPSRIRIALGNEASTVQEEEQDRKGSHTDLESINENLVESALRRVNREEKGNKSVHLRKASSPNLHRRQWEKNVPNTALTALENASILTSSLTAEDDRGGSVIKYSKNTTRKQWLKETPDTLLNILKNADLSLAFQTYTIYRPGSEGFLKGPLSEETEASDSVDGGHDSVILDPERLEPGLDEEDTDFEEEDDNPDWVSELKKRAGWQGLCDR
The settings on record: at 1 µM.

In experiment [6] the target is Serine/threonine-protein kinase tousled-like 2 (Homo sapiens) (UniProt Q86UE8). The conditions noted are these: at 1 µM.
Experiment [7] has the same target. The settings on record: at 10 µM.
In experiment [8] the target is T4, Testis-specific serine/threonine-protein kinase 1 (Homo sapiens) (UniProt Q9BXA7).
T4 sequence (whole entry): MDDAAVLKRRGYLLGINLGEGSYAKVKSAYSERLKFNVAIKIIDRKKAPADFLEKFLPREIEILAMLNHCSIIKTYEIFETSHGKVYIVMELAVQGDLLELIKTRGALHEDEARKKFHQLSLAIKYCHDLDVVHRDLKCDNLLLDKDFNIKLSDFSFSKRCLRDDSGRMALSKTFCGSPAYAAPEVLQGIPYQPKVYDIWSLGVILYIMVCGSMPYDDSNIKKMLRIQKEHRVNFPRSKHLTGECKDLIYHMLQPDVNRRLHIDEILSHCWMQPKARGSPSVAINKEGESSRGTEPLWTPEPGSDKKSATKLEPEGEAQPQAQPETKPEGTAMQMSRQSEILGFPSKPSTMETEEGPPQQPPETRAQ
The settings on record: at 1 µM.

Experiment [9] has as its target T4, Testis-specific serine/threonine-protein kinase 1 (Homo sapiens). The settings on record: at 10 µM.
Experiment [10] has as its target T5, Tyrosine-protein kinase Tec (Homo sapiens) (UniProt P42680).
T5 sequence (whole entry): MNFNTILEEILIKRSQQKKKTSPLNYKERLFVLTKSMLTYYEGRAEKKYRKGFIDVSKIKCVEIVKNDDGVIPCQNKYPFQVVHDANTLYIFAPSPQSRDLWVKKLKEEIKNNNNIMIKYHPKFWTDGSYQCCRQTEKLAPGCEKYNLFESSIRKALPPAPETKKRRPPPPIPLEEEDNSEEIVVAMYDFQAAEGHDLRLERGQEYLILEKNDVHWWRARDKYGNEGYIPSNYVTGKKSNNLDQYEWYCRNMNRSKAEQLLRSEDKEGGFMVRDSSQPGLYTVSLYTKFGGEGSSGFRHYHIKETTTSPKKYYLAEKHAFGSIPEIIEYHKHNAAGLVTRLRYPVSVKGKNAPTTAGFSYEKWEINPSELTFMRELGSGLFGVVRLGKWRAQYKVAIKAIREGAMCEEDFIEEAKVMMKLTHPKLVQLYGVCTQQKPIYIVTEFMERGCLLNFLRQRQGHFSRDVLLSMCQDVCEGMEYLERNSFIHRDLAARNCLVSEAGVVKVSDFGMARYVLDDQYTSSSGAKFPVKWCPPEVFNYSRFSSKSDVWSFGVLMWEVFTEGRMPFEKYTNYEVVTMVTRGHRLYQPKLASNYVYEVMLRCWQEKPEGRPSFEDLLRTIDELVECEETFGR
The settings on record: at 1 µM.

The target of experiment [11] is T5, Tyrosine-protein kinase Tec (Homo sapiens). The conditions noted are these: at 10 µM.
Experiment [12] deals with High affinity nerve growth factor receptor (Homo sapiens) (UniProt P04629). The conditions noted are these: at 1 µM.
Experiment [13] has the same target. The settings on record: at 10 µM.
The target of experiment [14] is BDNF/NT-3 growth factors receptor (Homo sapiens) (UniProt Q16620). The conditions noted are these: at 1 µM.
In experiment [15] the target is T6, Serine/threonine-protein kinase Nek2 (Homo sapiens) (UniProt P51955).
T6 sequence (whole entry): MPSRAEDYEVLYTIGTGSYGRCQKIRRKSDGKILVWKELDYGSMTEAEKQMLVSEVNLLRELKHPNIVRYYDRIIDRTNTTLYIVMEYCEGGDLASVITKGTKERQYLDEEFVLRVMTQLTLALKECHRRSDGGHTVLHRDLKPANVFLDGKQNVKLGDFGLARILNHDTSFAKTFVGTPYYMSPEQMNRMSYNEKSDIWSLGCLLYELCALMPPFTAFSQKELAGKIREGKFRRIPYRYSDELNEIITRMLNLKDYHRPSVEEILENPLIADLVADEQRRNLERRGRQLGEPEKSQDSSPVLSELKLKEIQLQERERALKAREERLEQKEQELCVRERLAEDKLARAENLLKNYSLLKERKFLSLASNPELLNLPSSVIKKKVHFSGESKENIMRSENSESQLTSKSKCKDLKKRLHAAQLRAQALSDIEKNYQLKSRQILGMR
The settings on record: at 1 µM.

Experiment [16] addresses T6, Serine/threonine-protein kinase Nek2 (Homo sapiens). The settings on record: at 10 µM.
Experiment [17] has as its target T7, Testis-specific serine/threonine-protein kinase 2 (Homo sapiens) (UniProt Q96PF2).
T7 sequence (whole entry): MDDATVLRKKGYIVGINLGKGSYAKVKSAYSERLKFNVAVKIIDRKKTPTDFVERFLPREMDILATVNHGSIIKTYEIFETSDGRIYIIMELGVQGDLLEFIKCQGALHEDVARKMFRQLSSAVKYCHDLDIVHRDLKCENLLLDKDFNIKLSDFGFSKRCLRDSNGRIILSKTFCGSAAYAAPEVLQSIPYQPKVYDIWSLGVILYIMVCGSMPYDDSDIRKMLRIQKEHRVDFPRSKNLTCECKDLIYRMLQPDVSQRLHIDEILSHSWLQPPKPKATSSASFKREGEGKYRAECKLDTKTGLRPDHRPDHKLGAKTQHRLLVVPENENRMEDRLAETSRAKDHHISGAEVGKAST
The settings on record: at 10 µM.

The target in experiment [18] is Angiopoietin-1 receptor (Homo sapiens) (UniProt Q02763). The conditions noted are these: at 1 µM.
Experiment [19] has the same target. The settings on record: at 10 µM.
Experiment [20] has as its target T3, Serine/threonine-protein kinase Nek3 (Homo sapiens). The settings on record: at 10 µM.

Chain of Angiopoietin-1 receptor (Homo sapiens) (Q02763 whole entry): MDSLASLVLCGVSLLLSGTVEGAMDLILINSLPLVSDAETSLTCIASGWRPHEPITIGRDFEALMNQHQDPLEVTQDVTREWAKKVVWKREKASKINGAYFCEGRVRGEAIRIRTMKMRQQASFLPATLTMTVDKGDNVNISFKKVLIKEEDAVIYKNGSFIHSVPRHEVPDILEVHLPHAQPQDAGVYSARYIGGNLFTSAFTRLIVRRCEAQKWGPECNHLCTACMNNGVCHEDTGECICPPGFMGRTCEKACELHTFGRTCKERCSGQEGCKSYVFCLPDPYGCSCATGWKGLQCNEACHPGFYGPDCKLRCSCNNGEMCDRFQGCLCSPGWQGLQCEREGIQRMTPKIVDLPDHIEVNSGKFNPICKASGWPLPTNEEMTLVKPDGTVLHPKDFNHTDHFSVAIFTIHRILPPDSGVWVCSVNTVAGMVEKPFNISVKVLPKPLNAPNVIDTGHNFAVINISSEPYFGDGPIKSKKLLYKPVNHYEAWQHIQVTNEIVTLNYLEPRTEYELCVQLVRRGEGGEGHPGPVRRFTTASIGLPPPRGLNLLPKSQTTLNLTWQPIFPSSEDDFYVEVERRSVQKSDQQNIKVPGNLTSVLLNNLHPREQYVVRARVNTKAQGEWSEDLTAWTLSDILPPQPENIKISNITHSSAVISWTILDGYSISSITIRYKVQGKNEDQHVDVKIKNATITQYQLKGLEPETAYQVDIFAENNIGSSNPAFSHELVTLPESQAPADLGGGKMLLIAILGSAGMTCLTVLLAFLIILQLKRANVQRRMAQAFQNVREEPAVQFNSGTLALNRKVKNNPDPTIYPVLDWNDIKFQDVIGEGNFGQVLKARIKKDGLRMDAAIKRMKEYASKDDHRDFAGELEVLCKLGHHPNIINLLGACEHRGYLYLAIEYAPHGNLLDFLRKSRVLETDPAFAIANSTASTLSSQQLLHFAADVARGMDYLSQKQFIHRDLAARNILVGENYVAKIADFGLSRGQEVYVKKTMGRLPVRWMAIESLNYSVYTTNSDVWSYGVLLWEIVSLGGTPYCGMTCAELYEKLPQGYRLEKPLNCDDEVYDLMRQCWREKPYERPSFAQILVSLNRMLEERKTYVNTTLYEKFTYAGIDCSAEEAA
Chain of Serine/threonine-protein kinase tousled-like 2 (Homo sapiens) (Q86UE8 whole entry, looked up): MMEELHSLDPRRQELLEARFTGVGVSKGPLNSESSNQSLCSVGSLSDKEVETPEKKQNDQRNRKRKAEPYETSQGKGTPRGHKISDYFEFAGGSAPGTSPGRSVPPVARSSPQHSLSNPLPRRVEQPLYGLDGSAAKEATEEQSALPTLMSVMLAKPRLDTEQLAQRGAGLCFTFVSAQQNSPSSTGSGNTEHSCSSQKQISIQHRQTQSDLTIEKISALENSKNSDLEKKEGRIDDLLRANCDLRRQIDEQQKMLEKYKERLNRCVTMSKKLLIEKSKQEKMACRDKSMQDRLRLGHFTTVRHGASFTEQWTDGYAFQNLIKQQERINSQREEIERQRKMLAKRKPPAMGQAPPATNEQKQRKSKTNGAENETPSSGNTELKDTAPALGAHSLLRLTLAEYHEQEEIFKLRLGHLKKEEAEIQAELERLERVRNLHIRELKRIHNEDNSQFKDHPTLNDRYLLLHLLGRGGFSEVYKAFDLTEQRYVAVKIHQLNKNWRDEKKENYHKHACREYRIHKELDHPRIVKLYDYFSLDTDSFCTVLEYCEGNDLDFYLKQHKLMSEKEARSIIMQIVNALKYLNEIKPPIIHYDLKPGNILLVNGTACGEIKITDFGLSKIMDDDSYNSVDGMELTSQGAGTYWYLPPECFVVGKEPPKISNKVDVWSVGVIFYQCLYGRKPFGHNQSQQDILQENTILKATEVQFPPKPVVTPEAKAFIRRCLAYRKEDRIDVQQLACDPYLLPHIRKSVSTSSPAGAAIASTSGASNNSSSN
Chain of BDNF/NT-3 growth factors receptor (Homo sapiens) (Q16620 32-822 limits assumed): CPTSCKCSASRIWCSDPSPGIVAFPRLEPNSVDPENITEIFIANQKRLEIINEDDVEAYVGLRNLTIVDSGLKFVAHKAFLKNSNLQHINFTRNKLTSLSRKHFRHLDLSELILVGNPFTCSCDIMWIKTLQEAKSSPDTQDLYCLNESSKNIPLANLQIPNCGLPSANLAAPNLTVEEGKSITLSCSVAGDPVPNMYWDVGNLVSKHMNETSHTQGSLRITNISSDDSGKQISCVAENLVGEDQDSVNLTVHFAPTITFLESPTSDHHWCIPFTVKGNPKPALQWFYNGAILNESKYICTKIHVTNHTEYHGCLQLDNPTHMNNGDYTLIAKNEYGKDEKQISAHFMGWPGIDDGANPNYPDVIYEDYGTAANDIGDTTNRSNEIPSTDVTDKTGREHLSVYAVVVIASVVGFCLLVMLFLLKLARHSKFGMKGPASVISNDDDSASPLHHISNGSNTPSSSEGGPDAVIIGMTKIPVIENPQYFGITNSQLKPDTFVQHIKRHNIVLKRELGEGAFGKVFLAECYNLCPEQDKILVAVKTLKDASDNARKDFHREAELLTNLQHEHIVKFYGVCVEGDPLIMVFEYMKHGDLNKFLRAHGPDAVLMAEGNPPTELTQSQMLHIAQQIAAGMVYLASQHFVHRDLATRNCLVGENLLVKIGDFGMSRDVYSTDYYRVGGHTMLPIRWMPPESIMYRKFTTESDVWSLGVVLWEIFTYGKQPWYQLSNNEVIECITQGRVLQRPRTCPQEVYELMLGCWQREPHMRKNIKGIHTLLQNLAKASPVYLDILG
Chain of High affinity nerve growth factor receptor (Homo sapiens) (P04629 33-796 limits assumed): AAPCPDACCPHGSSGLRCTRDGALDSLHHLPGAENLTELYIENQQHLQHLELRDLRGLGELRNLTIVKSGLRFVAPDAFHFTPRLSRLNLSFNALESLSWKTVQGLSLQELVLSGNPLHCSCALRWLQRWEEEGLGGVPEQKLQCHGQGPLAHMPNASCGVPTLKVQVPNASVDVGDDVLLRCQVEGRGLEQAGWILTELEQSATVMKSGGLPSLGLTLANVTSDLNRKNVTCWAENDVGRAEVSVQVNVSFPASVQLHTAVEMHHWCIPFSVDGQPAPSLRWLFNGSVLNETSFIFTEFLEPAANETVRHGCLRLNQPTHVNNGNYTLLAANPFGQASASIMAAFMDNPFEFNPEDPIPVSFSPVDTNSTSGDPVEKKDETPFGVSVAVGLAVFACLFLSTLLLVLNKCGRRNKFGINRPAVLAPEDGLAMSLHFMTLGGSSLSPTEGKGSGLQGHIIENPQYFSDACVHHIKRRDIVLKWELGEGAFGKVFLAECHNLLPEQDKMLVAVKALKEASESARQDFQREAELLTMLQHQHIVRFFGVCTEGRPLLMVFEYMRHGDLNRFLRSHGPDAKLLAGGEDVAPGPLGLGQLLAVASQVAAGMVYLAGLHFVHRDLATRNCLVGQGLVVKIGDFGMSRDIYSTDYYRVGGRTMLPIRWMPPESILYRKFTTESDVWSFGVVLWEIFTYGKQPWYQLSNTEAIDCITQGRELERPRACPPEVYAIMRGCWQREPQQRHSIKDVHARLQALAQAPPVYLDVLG

Consider `O=C1Nc2ccccc2/C1=C1/Nc2ccccc2/C1=N\OCCC(O)CO` (stereo not drawn), for which the residual activity was 20% in [1]; 3% in experiment [2]; 41% in [3]; 35% in experiment [4]; 71% in [5]; 38% in [6]. The residual activity in [7] is 6%; in experiment [8] it was 75%; in experiment [9], 69%; in experiment [10] it was 47%; in [11] it was 8%; in experiment [12], -1%. Moreover, the residual activity in experiment [13] is 0%; in [14] it was -2%.

For the compound `Cc1cncc2cccc(S(=O)(=O)N3CCCN(C(=O)CN)C[C@H]3C)c12`, the residual activity worked out at 90% in [1]; 67% in experiment [2]; 88% in experiment [3]; 86% in [4]; 78% in experiment [15]; 92% in [16]. The residual activity in [7] amounted to 82%; in experiment [8], 95%; in [9] it was 79%; in experiment [17], 94%; in [10], 100%; in experiment [11], 77%. Besides, the residual activity in [18] was 78%; in experiment [19], 40%; in experiment [12], 64%; in [13] it was -1%.

As to `O=C1NC(=O)/C(=C\c2ccc3nccnc3c2)S1`, the residual activity turned out to be 90% in experiment [1]; 75% in experiment [2]; 43% in experiment [3]; 35% in [4]; 88% in [15]; 86% in [16]. The residual activity in [5] came to 109%; in experiment [20] it was 81%; in experiment [6] it was 103%; in experiment [7], 91%; in experiment [8], 92%; in experiment [9] it was 58%. The residual activity amounted to 86% in [17]; 98% in experiment [10]; 79% in [11]; 75% in experiment [18]; 83% in experiment [19]; 127% in experiment [12]. Further, the residual activity turned out to be 96% in experiment [13] and 126% in experiment [14].

Turning to `c1ccc2c(-c3ccncc3)c[nH]c2c1`, the residual activity in [1] is 88%; in experiment [2], 82%; in experiment [3], 89%; in [4], 67%; in [15], 78%; in experiment [16], 88%. Besides, the residual activity in experiment [6] was 103%; in experiment [7], 85%; in experiment [8], 94%; in experiment [9], 89%; in experiment [17] it was 95%; in experiment [10], 103%. The residual activity in experiment [11] came out at 85%; in experiment [18], 77%; in experiment [19], 88%; in experiment [12] it was 91%; in experiment [13], 55%; in [14], 134%.
